The structures appear in SMILES notation. For some assays here: Results with a measured potency or affinity are listed apart.

What all share (parameters): scale not given: direction of the effect not stated beside the values
The target in assay [1] is Protein translocase subunit SecA (Escherichia coli (strain K12)) (UniProt P10408). Briefly: Assay to Identify E. coli SecA ATPase Inhibitors. Particulars: 30 µM. In kind it is functional.
Assay [2] addresses T1, Ubiquitin-activating enzyme e1, putative (Leishmania donovani (strain BPK282A1)) (UniProt E9BSI1).
T1 sequence (whole entry): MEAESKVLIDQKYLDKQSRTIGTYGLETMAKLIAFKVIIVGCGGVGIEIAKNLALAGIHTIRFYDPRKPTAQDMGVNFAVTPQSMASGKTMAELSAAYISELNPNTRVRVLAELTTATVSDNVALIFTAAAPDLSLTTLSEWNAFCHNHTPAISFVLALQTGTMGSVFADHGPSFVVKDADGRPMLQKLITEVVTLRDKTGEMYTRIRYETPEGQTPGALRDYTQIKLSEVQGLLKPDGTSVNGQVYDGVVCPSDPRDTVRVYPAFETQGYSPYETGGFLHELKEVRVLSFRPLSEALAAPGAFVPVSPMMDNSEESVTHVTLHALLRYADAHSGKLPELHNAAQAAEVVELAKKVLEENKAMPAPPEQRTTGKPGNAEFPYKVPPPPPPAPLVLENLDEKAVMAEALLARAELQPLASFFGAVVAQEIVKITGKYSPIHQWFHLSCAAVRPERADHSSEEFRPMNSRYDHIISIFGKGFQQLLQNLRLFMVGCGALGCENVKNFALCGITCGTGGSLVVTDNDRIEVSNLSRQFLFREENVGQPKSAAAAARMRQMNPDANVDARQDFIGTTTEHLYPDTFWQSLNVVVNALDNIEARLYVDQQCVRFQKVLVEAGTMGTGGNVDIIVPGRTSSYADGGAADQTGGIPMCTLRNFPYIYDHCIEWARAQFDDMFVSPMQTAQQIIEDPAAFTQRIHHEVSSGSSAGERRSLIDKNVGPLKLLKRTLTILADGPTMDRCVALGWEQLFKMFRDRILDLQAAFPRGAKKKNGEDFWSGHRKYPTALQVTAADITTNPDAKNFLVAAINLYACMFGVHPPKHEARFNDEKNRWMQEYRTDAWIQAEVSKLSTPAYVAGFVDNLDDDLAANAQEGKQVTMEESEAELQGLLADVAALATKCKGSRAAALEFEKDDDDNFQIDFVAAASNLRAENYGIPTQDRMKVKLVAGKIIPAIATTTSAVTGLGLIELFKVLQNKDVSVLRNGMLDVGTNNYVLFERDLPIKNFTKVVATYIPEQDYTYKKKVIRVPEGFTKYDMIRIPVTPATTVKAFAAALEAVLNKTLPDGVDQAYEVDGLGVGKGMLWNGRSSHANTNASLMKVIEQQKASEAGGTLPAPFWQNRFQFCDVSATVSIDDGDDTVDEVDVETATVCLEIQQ
The assay is described as follows: Leishmania donovani Ubiquitin Activating Enzyme (LdE1). In kind it is functional. Particulars: 30 µM.

The target of assay [3] is AMP-activated protein kinase, AMPK (Homo sapiens) (UniProt P54646+O43741+P54619+Q9UGJ0+Q9Y478+Q13131+Q9UGI9). The assay is described as follows: AMP-dependent Kinase enzyme assay. An in vitro enzyme assay that detects ADP turnover that is directly proportional to AMPK activity. This uses naive AMPK that is activated during the assay with MK-8722. In kind it is functional. Particulars: 30 µM.

In assay [4] the target is Sialic acid-binding Ig-like lectin 9 (Homo sapiens) (UniProt Q9Y336). The assay is described as follows: Hs-Siglec9 ALPHAscreen SOP 20170721. Particulars: 10 µM. (Bead proximity is the source of the signal in Alpha formats.)
The subject of a further assay is Trypanosoma cruzi. Briefly: Trypanosoma cruzi phosphomannomutase and mannose-1-phosphate guanylyltransferase assay. In kind it is functional. Particulars: 10 µM.
For assay [5], the target named is T2, Arginase-2, mitochondrial (Homo sapiens) (UniProt P78540).
T2 sequence (whole entry): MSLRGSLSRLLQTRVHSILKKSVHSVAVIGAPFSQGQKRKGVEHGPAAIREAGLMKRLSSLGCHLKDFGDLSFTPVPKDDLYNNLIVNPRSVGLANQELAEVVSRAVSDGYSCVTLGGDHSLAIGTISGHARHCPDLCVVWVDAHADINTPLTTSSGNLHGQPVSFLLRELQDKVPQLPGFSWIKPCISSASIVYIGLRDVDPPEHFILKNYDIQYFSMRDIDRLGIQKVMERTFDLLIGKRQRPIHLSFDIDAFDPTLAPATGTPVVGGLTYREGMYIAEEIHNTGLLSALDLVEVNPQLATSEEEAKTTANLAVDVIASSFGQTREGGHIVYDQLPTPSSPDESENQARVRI
The assay is described as follows: in vitro enzyme assay to detect the production of urea directly proportional to the activity of Arginase II. Further: in the data most compounds retested in dose-response had high values. In kind it is functional. Particulars: 33.3 µM.

Assay [6] addresses T3, Proteasome subunit beta (Trypanosoma cruzi) (UniProt O96673).
T3 sequence (whole entry): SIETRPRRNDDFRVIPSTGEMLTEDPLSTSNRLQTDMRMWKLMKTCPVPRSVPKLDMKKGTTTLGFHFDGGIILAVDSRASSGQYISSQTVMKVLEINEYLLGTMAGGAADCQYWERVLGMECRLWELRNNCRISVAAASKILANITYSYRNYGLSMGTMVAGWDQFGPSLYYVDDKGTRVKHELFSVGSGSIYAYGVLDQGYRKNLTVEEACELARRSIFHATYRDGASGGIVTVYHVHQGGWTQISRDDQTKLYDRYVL
The assay is described as follows: Trypanosoma cruzi proteasome chymotrypsin-like activity (TcProtChymo) assay. Further: in the data most compounds retested in dose-response had high values. In kind it is functional. Particulars: 9.37 µM.

The species entered for a further assay is Homo sapiens. Briefly: To identify inhibition of the IFN signalling (Jak-Stat) pathway via expression of an eGFP reporter gene under the control of an IFN-stimulated response element (ISRE) containing MxA promoter. Particulars: 30 µM. In kind it is functional. For orientation: In a reporter assay the amount or activity of a reporter protein is the signal.

In assay [7] the target is T4, Tyrosyl-tRNA synthetase, putative (Trypanosoma cruzi (strain CL Brener)) (UniProt Q4DSP6).
T4 sequence (whole entry): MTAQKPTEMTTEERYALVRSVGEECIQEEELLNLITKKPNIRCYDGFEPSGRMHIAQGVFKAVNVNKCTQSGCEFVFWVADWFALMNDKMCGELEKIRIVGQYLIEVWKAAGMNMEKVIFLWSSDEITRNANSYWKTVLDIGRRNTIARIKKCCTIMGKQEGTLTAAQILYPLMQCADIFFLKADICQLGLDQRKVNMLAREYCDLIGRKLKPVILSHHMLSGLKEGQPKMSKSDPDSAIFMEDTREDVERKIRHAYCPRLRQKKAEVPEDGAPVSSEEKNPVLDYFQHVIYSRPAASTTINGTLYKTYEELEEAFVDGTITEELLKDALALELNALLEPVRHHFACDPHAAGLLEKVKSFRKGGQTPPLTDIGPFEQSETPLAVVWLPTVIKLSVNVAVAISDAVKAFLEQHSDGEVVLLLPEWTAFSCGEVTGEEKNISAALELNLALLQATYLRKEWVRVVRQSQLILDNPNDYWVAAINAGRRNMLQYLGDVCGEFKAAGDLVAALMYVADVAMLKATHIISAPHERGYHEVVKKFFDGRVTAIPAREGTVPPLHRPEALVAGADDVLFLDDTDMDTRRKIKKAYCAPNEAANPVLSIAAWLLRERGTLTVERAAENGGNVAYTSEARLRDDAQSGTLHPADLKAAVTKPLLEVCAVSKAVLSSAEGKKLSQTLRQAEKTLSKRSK
The assay is described as follows: Trypanosoma cruzi tyrosyl tRNA synthetase (TcYRS) _High Tyrosine SOP. Further: in the data most compounds retested in dose-response had high values. In kind it is functional. Particulars: 30 µM.

Assay [8] deals with T4, Tyrosyl-tRNA synthetase, putative (Trypanosoma cruzi (strain CL Brener)). Briefly: Trypanosoma cruzi tyrosyl tRNA synthetase (TcYRS) SOP. In kind it is functional. Particulars: 30 µM.
Assay [9] concerns the target Chromo domain-containing protein 1 (Saccharomyces cerevisiae (strain ATCC 204508 / S288c) (Baker's yeast)) (UniProt P32657). Briefly: ScCHD-1 Enzyme Inhibition Assay. Further: in the data most compounds retested in dose-response had high values. In kind it is functional. Particulars: 30 µM.

Protein translocase subunit SecA (Escherichia coli (strain K12)), sequence (P10408 whole entry): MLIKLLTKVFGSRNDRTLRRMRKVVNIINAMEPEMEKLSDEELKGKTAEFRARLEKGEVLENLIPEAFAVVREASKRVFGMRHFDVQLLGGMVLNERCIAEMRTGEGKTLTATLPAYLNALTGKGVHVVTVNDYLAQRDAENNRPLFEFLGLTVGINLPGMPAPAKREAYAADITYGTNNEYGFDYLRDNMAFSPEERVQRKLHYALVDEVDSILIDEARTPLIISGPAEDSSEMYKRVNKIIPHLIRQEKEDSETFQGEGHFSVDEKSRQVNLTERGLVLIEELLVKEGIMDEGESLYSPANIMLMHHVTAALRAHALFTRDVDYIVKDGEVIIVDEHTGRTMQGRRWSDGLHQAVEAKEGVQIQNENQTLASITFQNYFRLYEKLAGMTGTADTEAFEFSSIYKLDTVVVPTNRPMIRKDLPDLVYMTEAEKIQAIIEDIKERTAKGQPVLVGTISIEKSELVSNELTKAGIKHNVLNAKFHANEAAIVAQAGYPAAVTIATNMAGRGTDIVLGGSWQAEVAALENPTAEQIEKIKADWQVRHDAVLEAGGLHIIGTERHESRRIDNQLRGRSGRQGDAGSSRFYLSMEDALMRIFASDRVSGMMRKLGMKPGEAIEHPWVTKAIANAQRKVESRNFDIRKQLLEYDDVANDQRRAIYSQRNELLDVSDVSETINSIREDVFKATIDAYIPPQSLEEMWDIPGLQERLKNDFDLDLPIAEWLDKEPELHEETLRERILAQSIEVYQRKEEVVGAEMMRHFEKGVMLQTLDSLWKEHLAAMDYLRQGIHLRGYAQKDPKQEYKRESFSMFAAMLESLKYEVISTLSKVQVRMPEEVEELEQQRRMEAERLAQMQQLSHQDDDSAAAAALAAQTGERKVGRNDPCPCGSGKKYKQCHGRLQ
Chromo domain-containing protein 1 (Saccharomyces cerevisiae (strain ATCC 204508 / S288c) (Baker's yeast)), sequence (P32657 whole entry, the tested form may be a part): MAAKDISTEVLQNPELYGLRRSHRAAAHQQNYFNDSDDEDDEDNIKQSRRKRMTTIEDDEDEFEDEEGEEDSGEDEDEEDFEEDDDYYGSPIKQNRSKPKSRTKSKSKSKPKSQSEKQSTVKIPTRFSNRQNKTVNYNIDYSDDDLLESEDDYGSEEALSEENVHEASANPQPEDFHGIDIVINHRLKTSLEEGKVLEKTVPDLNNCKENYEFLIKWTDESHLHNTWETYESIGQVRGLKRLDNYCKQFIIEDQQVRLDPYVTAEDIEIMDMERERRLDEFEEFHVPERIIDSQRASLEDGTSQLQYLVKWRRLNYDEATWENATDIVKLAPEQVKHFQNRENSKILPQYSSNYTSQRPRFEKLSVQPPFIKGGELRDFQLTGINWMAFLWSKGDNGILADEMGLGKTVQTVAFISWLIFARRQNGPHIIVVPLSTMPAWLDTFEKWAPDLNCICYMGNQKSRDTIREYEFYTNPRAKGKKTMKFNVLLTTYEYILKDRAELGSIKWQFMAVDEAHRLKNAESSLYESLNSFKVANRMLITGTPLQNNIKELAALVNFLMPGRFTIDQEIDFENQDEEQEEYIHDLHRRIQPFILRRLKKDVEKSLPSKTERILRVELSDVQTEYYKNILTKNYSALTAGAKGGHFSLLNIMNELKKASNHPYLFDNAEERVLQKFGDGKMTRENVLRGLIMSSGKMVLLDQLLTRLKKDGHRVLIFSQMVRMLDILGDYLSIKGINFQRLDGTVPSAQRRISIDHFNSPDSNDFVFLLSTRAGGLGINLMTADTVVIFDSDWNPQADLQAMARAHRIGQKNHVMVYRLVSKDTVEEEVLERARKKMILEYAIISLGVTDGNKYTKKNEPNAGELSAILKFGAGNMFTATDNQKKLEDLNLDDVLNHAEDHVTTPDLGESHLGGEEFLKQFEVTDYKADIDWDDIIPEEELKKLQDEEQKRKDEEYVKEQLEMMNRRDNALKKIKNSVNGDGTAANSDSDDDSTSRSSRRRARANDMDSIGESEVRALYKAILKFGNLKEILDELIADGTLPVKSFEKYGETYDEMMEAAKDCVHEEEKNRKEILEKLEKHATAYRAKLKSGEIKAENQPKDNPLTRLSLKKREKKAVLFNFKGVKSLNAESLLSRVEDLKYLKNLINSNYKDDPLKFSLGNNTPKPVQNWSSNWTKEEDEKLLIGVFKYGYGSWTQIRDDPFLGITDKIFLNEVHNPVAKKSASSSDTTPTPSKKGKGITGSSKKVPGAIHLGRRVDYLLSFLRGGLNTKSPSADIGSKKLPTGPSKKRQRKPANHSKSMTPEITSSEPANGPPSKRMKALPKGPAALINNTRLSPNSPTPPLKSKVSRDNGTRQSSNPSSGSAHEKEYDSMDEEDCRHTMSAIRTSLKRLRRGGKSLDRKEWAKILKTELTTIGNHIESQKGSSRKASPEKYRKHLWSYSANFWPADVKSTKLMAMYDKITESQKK
Sialic acid-binding Ig-like lectin 9 (Homo sapiens), sequence (Q9Y336 whole entry): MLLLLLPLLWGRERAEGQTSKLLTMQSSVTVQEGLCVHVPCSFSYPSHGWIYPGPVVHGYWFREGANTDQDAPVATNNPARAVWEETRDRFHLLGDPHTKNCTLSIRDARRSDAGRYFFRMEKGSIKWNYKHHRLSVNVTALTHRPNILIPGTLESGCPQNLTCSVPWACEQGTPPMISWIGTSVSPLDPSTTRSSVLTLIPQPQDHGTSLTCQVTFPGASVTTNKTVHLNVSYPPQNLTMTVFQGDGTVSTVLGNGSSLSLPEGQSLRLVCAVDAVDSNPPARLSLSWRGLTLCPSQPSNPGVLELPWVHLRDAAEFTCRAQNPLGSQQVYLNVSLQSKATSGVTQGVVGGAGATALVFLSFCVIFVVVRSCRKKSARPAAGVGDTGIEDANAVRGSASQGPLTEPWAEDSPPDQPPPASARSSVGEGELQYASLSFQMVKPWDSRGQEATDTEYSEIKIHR

In the case of `Cc1ccc(CNCc2ccc(-n3nc(C)cc3C)nc2)cc1`, the Percent Effect in assay [1] is -1.16%; in [2], 13.2%; in assay [3], 0.483%; in [4], 7.65%; with Trypanosoma cruzi, 1.5%; in [5], 0.383%. Further, the Percent Effect in assay [6] was 11.4%; in the assay filed under Homo sapiens, 6.18%; in assay [7], 9.31%; in [8], 19.5%; in [9], -9.49%.

In the case of `Cc1nc(CN2CCN(C(=O)c3ccn(C)c(=O)c3)CC2)cs1`, the Percent Effect in assay [1] was -3.89%; in [2], 19%; in [3], -4.58%; in [4], -0.681%; with Trypanosoma cruzi, 2.15%; in assay [5], -4.52%. Also, the Percent Effect in assay [6] is 15.9%; in the assay filed under Homo sapiens it was 10.6%; in assay [7], 9.38%; in [8], 15.2%; in [9], -25.7%.

With `Cc1ccn(-c2ccccc2NCc2cccnc2C)n1`, the Percent Effect was -0.328% in assay [1]; 0% in assay [2]; 2.86% in assay [3]; -2.06% in assay [4]; -0.196% in the assay with Trypanosoma cruzi; 0% in assay [5]. In addition, the Percent Effect in assay [6] was 3.02%; in the assay listed under Homo sapiens, 17.4%; in [7] it was -1.07%; in assay [8], -2.5%; in [9], -0.646%.

For the compound `CC(C)Oc1ccccc1C1CC(=O)Nc2c1cnn2C` (stereo not given), the Percent Effect is -2.1% in [1]; -15.8% in assay [2]; 7.56% in [3]; 5.91% in [4]; -3.21% in the assay on Trypanosoma cruzi; -7.1% in [5]. Besides, the Percent Effect in assay [6] was 15.6%; in the assay filed under Homo sapiens, 15.6%; in assay [7], -2.13%; in assay [8], 2.6%; in assay [9], -0.488%.

As for `CN(CCc1cccs1)C1CCCN(Cc2noc(C3CC3)n2)C1` (stereo not given), the Percent Effect is -1.04% in assay [1]; 4.17% in assay [2]; -15.1% in assay [3]; -5.62% in assay [4]; 2.82% in the assay on Trypanosoma cruzi; 10.2% in assay [5]. The Percent Effect in assay [6] was 15.6%; in the assay listed under Homo sapiens, -4.89%; in assay [7], 3.16%; in [8] it was 7.69%; in [9] it was -3.54%.

With `Cc1ncc(C)c(N2CCCC(CO)(Cc3cccc(Cl)c3)C2)n1` (stereo not given), the Percent Effect in [1] is -3.59%; in assay [2], 13%; in assay [3], 3.66%; in assay [4], 15.9%; in the assay with Trypanosoma cruzi, 5.61%; in [5], 9.65%. Further, the Percent Effect in assay [6] was 13.1%; in the assay listed under Homo sapiens, 34%; in assay [7] it was 7.53%; in assay [8], 13.6%; in [9], -6.49%.

Regarding `Cc1nc(C(=O)N2CCC(Nc3cccnn3)CC2)cs1`, the Percent Effect in assay [1] is -9.75%; in assay [2], 7.79%; in assay [3] it was -12.2%; in assay [4] it was -10.3%; with Trypanosoma cruzi, 9.11%; in [5], -5.68%. Further, the Percent Effect in assay [6] was 12.7%; in the assay listed under Homo sapiens, -1.06%; in assay [7] it was 1.91%; in assay [8], 18.8%; in assay [9], -20.4%.

Take `COc1ccc(NC(=O)CNc2cccc3c2CCCC3)c(OC)c1`: the Percent Effect in assay [1] is -6.64%; in assay [2], -2.7%; in assay [3], -0.0771%; in [4] it was 0.268%; with Trypanosoma cruzi, -5.57%; in [5] it was -3.23%. Further, the Percent Effect in [6] was 6.95%; in the assay listed under Homo sapiens, -3.03%; in assay [7], -6.45%; in assay [8], -11.1%; in assay [9] it was -3.27%.

Turning to `CCCNC(=O)N1CCC(Oc2cc(C)ccc2F)(C(=O)O)CC1`, the Percent Effect in assay [1] is -2.42%; in assay [2], 9.72%; in [3], -3.19%; in assay [4], 22.9%; in the assay on Trypanosoma cruzi, 6.9%; in assay [5], 24.3%. Besides, the Percent Effect is 1.75% in [6]; -5.25% in the assay filed under Homo sapiens; -1.05% in assay [7]; 10.3% in [8]; -1.57% in assay [9].

With `CC(C)N1CCC(N2CCN(C3CCC3)CC2CCO)CC1` (stereo not given), the Percent Effect is -2.22% in assay [1]; 1.39% in assay [2]; -21.6% in [3]; 12% in assay [4]; 5.73% in the assay on Trypanosoma cruzi; 20.8% in assay [5]. Moreover, the Percent Effect was -1.75% in [6]; -10.3% in the assay filed under Homo sapiens; 2.1% in assay [7]; 5.13% in assay [8]; 0.447% in assay [9].
